Assay results reported in PubChem BioAssay (Tox21).
“And” between values parts separate entries of the source, which are not always exact repeats. Identical values can stand only once. Records with an inconclusive call do not appear. More than one record can exist for a structure, and the calls need not agree. The source made the active and inactive calls. Unless noted, the call rests on the fitted dose curve; in most records, active means well fitted curve in the direction sought with a large enough effect in the repeat runs; inconclusive means weak or mixed curves; inactive means no such curve, though single readings can be large; an effect the other way counts as inactive or inconclusive.

Assays:
[1] = A CellTox Green Cytotoxicity Assay to monitor cytotoxicity in HepG2 cells - 8 hour (AID 1224890); further: nearly all actives have a fitted effect of over 45% in size; further: potency means the concentration at half of the fitted maximal effect
Procedure, shortened: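 Continuous culture of HepG2 cells with a membrane-impermeant DNA dye; rising fluorescence marks dead cells. Compound exposure lasted up to 40 h at 37 C, with reads every 8 h from 0 h.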

[2] = qHTS assay to identify small molecule antagonists of the estrogen receptor alpha (ER-alpha) signaling pathway using the BG1 cell line in the presence of 0.1 nM 17-beta-estradiol - cell viability counter screen (AID 1259241); further: nearly all actives have a fitted effect of over 40% in size
Procedure, shortened: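 Cytotoxicity counter-screen: live-cell protease activity measured by fluorescence (30 min reagent step) in the same wells. Cells were VM7Luc4E2 with endogenous ER-alpha and ERE-driven luciferase, treated 22 hr at 37C alongside 0.1 nM 17beta-estradiol final.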

[3] = qHTS assay to identify small molecule antagonists of the androgen receptor (AR) signaling pathway using the MDA cell line in the presence of 0.5 nM R1881 - cell viability counter screen (AID 1259242); further: nearly all actives have a fitted effect of over 45% in size
Procedure, shortened: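 Fluorescence from CellTiter-Fluor, which reports protease activity of live cells, was read 30 min after reagent addition to MDA-kb2 cells that had been incubated 16 hr with compound and 0.5 nM R1881.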

[4] = molecular target: Estrogen receptor (Homo sapiens) (UniProt P03372); assay: qHTS assay to identify small molecule antagonists of the estrogen receptor alpha (ER-alpha) signaling pathway using the BG1 cell line in the presence of 0.1 nM 17-beta-estradiol (AID 1259244); further: nearly all actives have a fitted effect of over 50% in size; further: potency means the concentration at half of the fitted maximal effect
Procedure, shortened: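 Quantitative high-throughput screen in VM7Luc4E2 cells: compound plus 0.1 nM E2 (final), 22 h, 37C, 5% CO2; ONE-Glo added, 30 min room temperature, luminescence measured.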

[5] = qHTS assay to identify small molecule HDAC inhibitors (AID 1259364); further: top concentration of the series differs between compounds; nearly all actives have a fitted effect of over 45% in size
Procedure, shortened: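 Endogenous HDAC class I/II activity was measured in wild-type HCT-116 cells by HDAC-Glo luminescence after 2 h compound treatment.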

[6] = qHTS assay to identify small molecule HDAC inhibitors - cell viability counter screen (AID 1259365); further: series mostly up to about 92 µM; nearly all actives have a fitted effect of over 50% in size
Procedure, shortened: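 CellTiter-Glo luminescence (30 min, room temperature) reported viability after a 2 h compound exposure at 37 C. Cells: wild-type HCT-116, 1,500 per well, seeded the night before.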

[7] = qHTS assay to identify small molecule agonists of the sonic hedgehog signaling (Shh) pathway - cell viability counter screen (AID 1259366); further: nearly all actives have a fitted effect of over 50% in size; further: potency means the concentration at half of the fitted maximal effect
Procedure, shortened: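 Cytotoxicity counter screen: CellTiter-Fluor reagent added after 23 h compound exposure, then 1 h at 37C and fluorescence read. Cells were 3T3 Gli1-Luc, seeded 2,000 per well and dosed 4 h post-plating.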

[8] = qHTS assay to identify small molecule antagonists of the sonic hedgehog signaling (Shh) pathway - cell viability counter screen (AID 1259367); further: nearly all actives have a fitted effect of over 55% in size; further: potency means the concentration at half of the fitted maximal effect
Procedure, shortened: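 After a 4 hr settling period, 3T3 Gli1-Luc cells were treated with DMSO-dissolved chemicals and conditioned medium, kept 24 hr at 37C in 5% CO2, and assayed for viability by CellTiter-Fluor fluorescence following 1 hr reagent incubation.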

[9] = qHTS assay to identify small molecule antagonists of the sonic hedgehog signaling (Shh) pathway (AID 1259369; calls by dose curve; further: nearly all actives have a fitted effect of over 45% in size; further: potency means the concentration at half of the fitted maximal effect)
Procedure, shortened: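 Screening used 3T3Gli1-Luc cells at 2,000 per well, compounds delivered in DMSO, and conditioned medium as agonist stimulus; plates incubated 24hr at 37 C and 5% CO2 before a 30min luciferase step.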

[10] = molecular target: Estrogen receptor beta (Homo sapiens) (UniProt Q92731); assay: qHTS assay to identify small molecule agonists of the estrogen receptor beta (ER-beta) signaling pathway (AID 1259377; active means well fitted activation curve with a large enough effect in the signal ratio in the repeat runs, not every such curve was filed as active; the % refers to the signal ratio)
Procedure, shortened: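 Ratiometric beta-lactamase FRET read-out came after 2 h substrate loading at room temperature. It followed 16 h compound treatment at 37C of GripTite HEK293T cells carrying a UAS-bla reporter, plated in 2% charcoal-stripped FBS medium.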

[11] = molecular target: Estrogen receptor beta (Homo sapiens) (UniProt Q92731); assay: qHTS assay to identify small molecule antagonists of the estrogen receptor beta (ER-beta) signaling pathway (AID 1259378; active means well fitted inhibition curve with a large enough effect in the signal ratio in the repeat runs, not every such curve was filed as active; the % refers to the signal ratio; further: potency means the concentration at half of the fitted maximal effect)
Procedure, shortened: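 ER-beta-UAS-bla HEK293T (GripTite) cells in 2% charcoal-stripped FBS medium were preincubated 6 hr at 37C, dosed with compound, then stimulated with 1 nM E2 (final) for 16 hr; beta-lactamase reporter read by B/G FRET fluorescence after 2 hr substrate loading.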

[12] = qHTS assay to identify small molecule agonists of the androgen receptor (AR) signaling pathway in the presence of an antagonist - cell viability counter screen (AID 1259379);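 further: MDA-kb2 human breast cancer cells carrying an MMTV luciferase reporter; series mostly up to about 92 µM; nearly all actives have a fitted effect of over 25% in size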
Procedure, shortened: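 In MDA-kb2 cells (human breast carcinoma, MMTV-luciferase), compounds at 15 concentrations plus 3.0uM nilutamide; 16 hr, 37C, 0% CO2; CellTiter-Fluor fluorescence read for viability.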

[13] = qHTS assay to identify small molecule agonists of the estrogen receptor beta (ER-beta) signaling pathway - cell viability counter screen (AID 1259380); further: nearly all actives have a fitted effect of over 30% in size; further: potency means the concentration at half of the fitted maximal effect
Procedure, shortened: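 Viability of ER-beta-UAS-bla HEK293T cells was determined by CellTiter-Glo luminescence following 16 hr treatment with test compounds at 37C.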

[14] = qHTS assay to identify small molecule antagonists of the estrogen receptor beta (ER-beta) signaling pathway - cell viability counter screen (AID 1259382); further: series mostly up to about 92 µM; nearly all actives have a fitted effect of over 55% in size
Procedure, shortened: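 Tox21 10K library tested in qHTS format on ER-beta-bla HEK293T cells stimulated with 1nM E2; 16 hr treatment at 37C. Same-well CellTiter-Glo luminescence served as the cell viability measure.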

[15] = molecular target: Estrogen receptor (Homo sapiens) (UniProt P03372); assay: qHTS assay to identify small molecule agonists of the estrogen receptor alpha (ER-alpha) signaling pathway in the presence of an antagonist (AID 1259383; calls by dose curve; further: top concentration of the series differs between compounds; nearly all actives have a fitted effect of over 15% in size)
Procedure, shortened: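 In VM7Luc4E2 cells, 4,000 per well, compounds at 15 concentrations were co-incubated 22hr at 37C with 10.0nM final ICI-182,780. Luminescence from the stably transfected 4×ERE-luciferase reporter was recorded 30min after ONE-Glo addition.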

[16] = qHTS assay to identify small molecule agonists or antagonists of the thyroid stimulating hormone receptor (TSHR) signaling pathway - wild type cell line counter screen (AID 1259384; calls by dose curve)
Procedure, shortened: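 Wild-type HEK293 cells were plated 18 h at 37 C/5% CO2, pin-dosed with compound plus Ro20-1724 medium, held 30 min at room temperature, then given cAMP-d2 and anti-cAMP-cryptate; fluorescence was read after 1 h. Fifteen concentrations, triplicate.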

[17] = qHTS assay to identify small molecule agonists of the sonic hedgehog signaling (Shh) pathway (AID 1259368; calls by dose curve;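 further: NIH/3T3-derived 3T3Gli1-Luc cells carrying a stable Gli1-driven firefly luciferase reporter; series mostly up to about 92 µM; nearly all actives have a fitted effect of over 15% in size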)
Procedure, shortened: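 Luminescent signal was taken as a measure of Gli1-controlled luciferase expression in stably transfected NIH/3T3-derived cells that had been treated for 24 hr with compounds delivered in DMSO.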

[18] = qHTS assay to identify small molecule phospholipidosis (PLD) inducers (AID 1259344; active means well fitted curve in the direction sought with a large enough effect; an effect the other way counts as inactive or inconclusive)
Procedure, shortened: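 HepG2 cells grown on collagen I take up LipidTOX Red while exposed to compound for 24 h; after fixation they are imaged at 20x and pit metrics are extracted.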

Measured: Potency

Chain of Estrogen receptor beta (Homo sapiens) (Q92731 whole entry, looked up): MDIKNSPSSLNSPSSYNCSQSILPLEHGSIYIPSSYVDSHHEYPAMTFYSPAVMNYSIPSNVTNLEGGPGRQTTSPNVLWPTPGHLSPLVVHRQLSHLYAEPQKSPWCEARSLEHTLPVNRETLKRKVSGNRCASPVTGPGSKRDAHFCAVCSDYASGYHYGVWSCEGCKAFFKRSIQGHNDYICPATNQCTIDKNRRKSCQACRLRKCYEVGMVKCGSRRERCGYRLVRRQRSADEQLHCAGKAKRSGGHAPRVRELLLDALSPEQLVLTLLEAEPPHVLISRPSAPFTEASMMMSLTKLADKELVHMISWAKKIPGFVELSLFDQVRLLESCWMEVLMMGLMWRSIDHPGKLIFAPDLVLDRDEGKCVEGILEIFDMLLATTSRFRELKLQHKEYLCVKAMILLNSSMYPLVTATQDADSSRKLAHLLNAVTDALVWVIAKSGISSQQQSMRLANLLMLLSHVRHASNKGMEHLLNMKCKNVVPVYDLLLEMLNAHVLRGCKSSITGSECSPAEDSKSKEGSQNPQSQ
Chain of Estrogen receptor (Homo sapiens) (P03372 whole entry, looked up): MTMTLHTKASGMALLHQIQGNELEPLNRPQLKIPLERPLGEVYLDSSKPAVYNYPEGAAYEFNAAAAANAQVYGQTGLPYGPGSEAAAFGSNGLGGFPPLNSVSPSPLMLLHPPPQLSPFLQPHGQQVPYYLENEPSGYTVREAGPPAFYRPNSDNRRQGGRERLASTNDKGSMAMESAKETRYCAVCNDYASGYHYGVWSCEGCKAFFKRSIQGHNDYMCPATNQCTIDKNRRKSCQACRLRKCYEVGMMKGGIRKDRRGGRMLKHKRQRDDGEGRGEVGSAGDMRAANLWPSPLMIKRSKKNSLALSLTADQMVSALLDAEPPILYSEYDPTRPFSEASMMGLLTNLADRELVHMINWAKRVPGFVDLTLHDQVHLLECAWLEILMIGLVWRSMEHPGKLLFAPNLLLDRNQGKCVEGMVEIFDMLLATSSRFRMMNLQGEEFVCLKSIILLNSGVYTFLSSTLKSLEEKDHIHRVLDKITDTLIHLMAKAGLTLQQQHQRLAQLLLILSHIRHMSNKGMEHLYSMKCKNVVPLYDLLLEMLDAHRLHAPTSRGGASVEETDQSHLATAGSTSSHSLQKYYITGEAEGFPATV

S=C(NC1CCCCC1)NC1CCCCC1
active: [4] 53.4 µM and 48.6 µM | [9] 24.3 µM | [11] 6.11 µM
inactive and 30.6 µM (active): [8]
not listed: [17] | [18]
inactive: all other assays above

COc1ccccc1/C=C/C=O
active: [11] 55.9 µM and 54.5 µM | [13] 55.9 µM
35.3 µM (active) and inactive: [9]
not listed: [12] | [15] | [18]
inactive: all other assays above

C=CC(C)(CCC=C(C)C)OC(C)=O (stereo not drawn)
not listed: [10] | [11] | [15] | [18]
inactive: all other assays above

O=Cc1ccccc1O
not listed: [10] | [11] | [15] | [18]
inactive: all other assays above

CCC(C)OC(=O)c1ccc(O)cc1 (stereo not drawn)
not listed: [5] | [10] | [11] | [15] | [18]
inactive: all other assays above

OC(CCl)CCl
not listed: [15] | [18]
inactive: all other assays above

CC(=O)CC/C=C(\C)CCC=C(C)C
not listed: [15] | [18]
inactive: all other assays above

c1cc(N(CC2CO2)CC2CO2)ccc1OCC1CO1 (stereo not drawn)
active: [7] 61.1 µM | [8] 27.3 µM | [9] 3.44 µM and 9.69 µM
not listed: [10] | [11] | [12] | [15] | [18]
inactive: all other assays above

CC1=CC2C3CC(C=C3C)C2C1 (stereo not drawn)
inactive and 38.9 µM (active): [1]
inactive and 21.7 µM (active): [9]
not listed: [13] | [18]
inactive: all other assays above

Nc1ncnc2nc[nH]c12
not listed: [6]
inactive: all other assays above

CCCCOCCOCCOCCO
not listed: [15] | [18]
inactive: all other assays above

CCC(C)(O)CCCC(C)C (stereo not drawn)
not listed: [10] | [11] | [15] | [18]
inactive: all other assays above

CCCCOCCOCCO
not listed: [18]
inactive: all other assays above

c1cc(-c2ccncc2)ccn1
not listed: [18]
inactive: all other assays above

Nc1ccc(Nc2ccccc2)cc1
active: [7] 61.1 µM | [8] 48.6 µM | [9] 4.8 µM and 1.72 µM and 4.33 µM | [13] 24.3 µM
not listed: [10] | [11] | [16] | [18]
inactive: all other assays above
